Source: PubChem BioAssay (NCI)
Compounds without any hit were thinned out: in the full panel of roughly 79,000, 15% have a hit. Calls of active or inactive are those of the source. Cut-off read from the data, not from the text of the source: active = growth inhibition above about 70%; inactive = the rest.

Assays:
[1] = NCI Yeast Anticancer Drug Screen. Data for the rad52 strain (AID 147);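 note: 0% = growth of vehicle-treated control cultures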; conditions: S. cerevisiae rad52 mutant growth inhibition, active compounds read high
How it was run: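 The repair-mutant yeast strain was incubated with compounds, then growth was read and inhibition derived relative to vehicle.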

[2] = NCI Yeast Anticancer Drug Screen. Data for the wt1 strain (AID 149);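 note: 0% = growth of vehicle-treated wt1 cultures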; conditions: S. cerevisiae wt1 strain (SPY 50644) growth inhibition, active compounds read high
How it was run: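 Using yeast strain wt1, compound-induced growth inhibition was determined against vehicle-treated cultures.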

[3] = NCI Yeast Anticancer Drug Screen. Data for the rad50EPP+ strain (AID 151);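 note: 0% = growth of vehicle-treated control cultures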; conditions: S. cerevisiae rad50 mutant strain, active compounds read high
How it was run: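 Vehicle-normalised growth inhibition; rad50EPP+ yeast strain, altered in DNA damage repair, compound-treated.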

[4] = NCI Yeast Anticancer Drug Screen. Data for the mgt1 strain (AID 153); conditions: S. cerevisiae mgt1 mutant growth inhibition, active compounds read high
How it was run: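 Vehicle-normalized growth inhibition is determined in mgt1 yeast, a strain selected for a defined alteration in DNA repair or cell cycle control.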

[5] = NCI Yeast Anticancer Drug Screen. Data for the rad50 strain (AID 155);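 note: 0% = growth of vehicle-only cultures of the same strain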; conditions: S. cerevisiae rad50 strain growth inhibition, active compounds read high
How it was run: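 Relative growth inhibition (compound vs vehicle) was measured in yeast with a defined repair-gene alteration.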

[6] = NCI Yeast Anticancer Drug Screen. Data for the mec2-1 strain (AID 157); conditions: S. cerevisiae mec2-1 strain, active compounds read high
How it was run: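 Mutant yeast (mec2-1) grown with compound; growth inhibition relative to vehicle control reported.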

[7] = NCI Yeast Anticancer Drug Screen. Data for the rad14 strain (AID 159);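 note: 0% = growth of vehicle-treated control cultures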; conditions: S. cerevisiae rad14 strain growth inhibition, active compounds read high
How it was run: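 Screen for anticancer potential: a yeast strain altered in DNA damage repair is grown with compound, and reduced growth is quantified against vehicle controls.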

[8] = NCI Yeast Anticancer Drug Screen. Data for the sgs1 mgt1 strain (AID 161);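 note: 0% = growth of cultures given vehicle only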; conditions: S. cerevisiae sgs1 mgt1 strain, active compounds read high
How it was run: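 Percent growth inhibition was derived by comparing compound-exposed mutant yeast with vehicle-exposed cultures. The strain carries alterations in DNA damage repair.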

[9] = NCI Yeast Anticancer Drug Screen. Data for the CLN2oe strain (AID 163);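 note: 0% = growth of vehicle-only control cultures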; conditions: S. cerevisiae CLN2oe strain, active compounds read high
How it was run: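 Compounds are applied to yeast harbouring a defined cell-cycle control change; reduced growth compared with vehicle-treated controls gives the value.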

[10] = NCI Yeast Anticancer Drug Screen. Data for the cln2 rad14 strain (AID 165);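 note: 0% = growth equal to vehicle treated cultures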; conditions: S. cerevisiae cln2 rad14 strain, active compounds read high
How it was run: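 Readout is yeast growth inhibition versus vehicle-treated controls, using a strain with cln2 and rad14 alterations exposed to compound.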

[11] = NCI Yeast Anticancer Drug Screen. Data for the bub3 strain (AID 167); conditions: S. cerevisiae bub3 mutant strain, active compounds read high
How it was run: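 Screening used yeast with an engineered genetic alteration affecting cell cycle control. Compound-exposed cultures were compared with vehicle cultures, and reduced growth was taken as inhibition.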

[12] = NCI Yeast Anticancer Drug Screen. Data for the wt2 strain (AID 169);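 note: 0% = growth of vehicle-treated yeast cultures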; conditions: S. cerevisiae wt2 strain growth inhibition, active compounds read high
How it was run: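 Against vehicle-treated controls, the growth of yeast exposed to each compound was compared, and the inhibition was recorded.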

[13] = NCI Yeast Anticancer Drug Screen. Data for the mlh1 strain (AID 171);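 note: 0% = growth of vehicle-treated control cultures of the same strain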; conditions: S. cerevisiae mlh1 strain growth inhibition, active compounds read high
How it was run: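 Measured: yeast growth. Reference: vehicle-treated controls. Organism: strain with a defined alteration affecting DNA damage repair or cell cycle control, treated with compound.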

[14] = NCI Yeast Anticancer Drug Screen. Data for the sgs1 strain (AID 173);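 note: 0% = growth of vehicle-only control cultures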; conditions: S. cerevisiae sgs1 mutant, active compounds read high
How it was run: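 Each compound was added to cultures of the altered yeast strain. Growth was recorded, and inhibition was derived by comparison with vehicle controls.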

[15] = NCI Yeast Anticancer Drug Screen. Data for the mlh1 rad18 strain (AID 175); conditions: S. cerevisiae mlh1 rad18 strain growth inhibition, active compounds read high
How it was run: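 Genetically defined yeast (DNA repair-deficient) exposed to compounds; growth inhibition determined relative to vehicle.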

[16] = NCI Yeast Anticancer Drug Screen. Data for the rad18 strain (AID 177); conditions: S. cerevisiae rad18 mutant growth inhibition, active compounds read high
How it was run: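 Vehicle-treated cultures served as the baseline for scoring compound-induced growth inhibition in DNA-repair-mutant yeast.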

[17] = at 5.0 µM (retest, dose inferred, filed as 0.5)
[18] = at 50.0 µM (retest, dose inferred, filed as 5.0)

Measured: growth inhibition

OC(CCNCc1ccccc1)c1ccc2ccccc2c1 (stereo not drawn)
inactive: [1]; at 1.2 µM 15% | [1]; at 3.7 µM 42% | [1]; at 11.0 µM 69% | [2]; at 1.2 µM 2% | [2]; at 3.7 µM 33% | [2]; at 11.0 µM 41% | [2]; at 33.0 µM 60% | [3]; at 1.2 µM -5% | [3]; at 3.7 µM -12% | [3]; at 11.0 µM 13% | [3]; at 33.0 µM 27% | [3]; at 100.0 µM 21% | [4]; at 1.2 µM 14% | [4]; at 3.7 µM 34% | [4]; at 11.0 µM 63% | [5]; at 1.2 µM 15% | [5]; at 3.7 µM 44% | [5]; [17] 22% | [6]; at 1.2 µM -1% | [6]; at 3.7 µM 10% | [6]; [17] 15% | [6]; at 11.0 µM 22% | [6]; at 33.0 µM 47% | [6]; at 50.0 µM 37.9% | [6]; at 100.0 µM 58% | [7]; at 1.2 µM 32% | [7]; at 3.7 µM 56% | [8]; [17] 9% | [9]; at 1.2 µM 19% | [9]; at 3.7 µM 53% | [9]; at 11.0 µM 68% | [10]; [17] 29% | [11]; at 1.2 µM 29% | [11]; at 3.7 µM 45% | [11]; [17] 37% | [11]; at 11.0 µM 68% | [12]; at 1.2 µM 24% | [12]; at 3.7 µM 65% | [13]; at 1.2 µM -4% | [13]; at 3.7 µM 31% | [13]; at 11.0 µM 45% | [14]; at 1.2 µM 18% | [14]; at 3.7 µM 20% | [15]; [17] 51% | [15]; at 50.0 µM 65.7% | [16]; at 1.2 µM -1% | [16]; at 3.7 µM 31% | [16]; at 11.0 µM 45%
active: [1]; at 33.0 µM 87% | [1]; at 100.0 µM 90% | [2]; at 100.0 µM 72% | [4]; at 33.0 µM 84% | [4]; at 100.0 µM 96% | [5]; at 11.0 µM 72% | [5]; at 33.0 µM 92% | [5]; [18] 88% | [5]; at 50.0 µM 75.5% | [5]; at 100.0 µM 94% | [6]; [18] 76% | [7]; at 11.0 µM 85% | [7]; at 33.0 µM 96% | [7]; at 100.0 µM 99% | [8]; [18] 93% | [8]; at 50.0 µM 80.7% | [9]; at 33.0 µM 80% | [9]; at 100.0 µM 93% | [10]; [18] 80% | [10]; at 50.0 µM 75.2% | [11]; at 33.0 µM 91% | [11]; [18] 91% | [11]; at 50.0 µM 72% | [11]; at 100.0 µM 96% | [12]; at 11.0 µM 83% | [12]; at 33.0 µM 95% | [12]; at 100.0 µM 96% | [13]; at 33.0 µM 80% | [13]; at 100.0 µM 95% | [14]; at 11.0 µM 70% | [14]; at 33.0 µM 92% | [14]; at 100.0 µM 95% | [15]; [18] 96% | [16]; at 33.0 µM 70% | [16]; at 100.0 µM 87%
